Experiments:
Assay in all cases: PBM binding z-score (relative to random genomic background probes); higher = stronger binding; sequences stand for … in GC…GCGATTGACAGCGTAGAATGAAGG
[1] = test system: FXR:RXRa (NR concentration 270 nM, RXRa partner concentration 90 nM)
Method in brief: (§1)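 Regression normalization was applied to scanned fluorescence from custom Agilent 4×180K protein-binding microarrays. Before scanning, arrays were incubated 1 h with ligand-free nuclear receptor dimers, and binding was detected with antibodies against each partner (one per run). Binding z-scores use the random background probes as reference.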

[2] = test system: LXRa:RXRa (NR concentration 270 nM, RXRa partner concentration 90 nM)
Method in brief: as §1

[3] = test system: LXRa homodimer (NR concentration 270 nM)
Method in brief: as §1

[4] = test system: LXRb:RXRa (NR concentration 270 nM, RXRa partner concentration 90 nM)
Method in brief: as §1

[5] = test system: LXRb homodimer (NR concentration 270 nM)
Method in brief: as §1

[6] = test system: PPARa:RXRa (NR concentration 270 nM, RXRa partner concentration 90 nM)
Method in brief: as §1

[7] = test system: PPARg:RXRa (NR concentration 180 nM, RXRa partner concentration 90 nM)
Method in brief: as §1

[8] = test system: PPARg:RXRa 270nM:90nM, anti-RXR (NR concentration 270 nM, RXRa partner concentration 90 nM)
Method in brief: as §1

[9] = test system: PPARg:RXRa 30nM:10nM, anti-RXR (NR concentration 30 nM, RXRa partner concentration 10 nM)
Method in brief: as §1

[10] = test system: PPARg:RXRa 90nM:30nM, anti-RXR (NR concentration 90 nM, RXRa partner concentration 30 nM)
Method in brief: as §1

[11] = test system: PPARg:RXRa DBDmut IVT, anti-RXR (DBD mutation: RXRa K156A/R161A, NR concentration 270 nM, RXRa partner concentration 90 nM)
Method in brief: as §1

[12] = test system: PPARg:RXRa IVT, anti-PPARg (NR concentration 270 nM, RXRa partner concentration 90 nM)
Method in brief: as §1

[13] = test system: PPARg DBDmut:RXRa IVT, anti-PPARg (DBD mutation: PPARg1 K132A/R137A, NR concentration 270 nM, RXRa partner concentration 90 nM)
Method in brief: as §1

[14] = test system: PPARg DBDmut IVT, anti-PPARg (DBD mutation: PPARg1 K132A/R137A, NR concentration 270 nM)
Method in brief: as §1

[15] = test system: PPARg homodimer (NR concentration 180 nM)
Method in brief: as §1

[16] = test system: PXR:RXRa (NR concentration 270 nM, RXRa partner concentration 90 nM)
Method in brief: as §1

[17] = test system: PXR homodimer (NR concentration 270 nM)
Method in brief: as §1

[18] = test system: RARa:RXR (NR concentration 270 nM, RXRa partner concentration 90 nM)
Method in brief: as §1

[19] = test system: RARa homodimer (NR concentration 270 nM)
Method in brief: as §1

[20] = test system: RARb:RXRa (NR concentration 270 nM, RXRa partner concentration 90 nM)
Method in brief: as §1

Sequence: GCGACTGGGGCATCAGCAGGTTGCCATAACTTAA
- PBM binding z-score [1]: -0.664
- PBM binding z-score [2]: -0.697
- PBM binding z-score [3]: -0.615
- PBM binding z-score [4]: -0.443
- PBM binding z-score [5]: -1.37
- PBM binding z-score [6]: 0.348
- PBM binding z-score [7]: 0.434
- PBM binding z-score [8]: 0.229
- PBM binding z-score [9]: -0.762
- PBM binding z-score [10]: -0.301
- PBM binding z-score [11]: 3.45
- PBM binding z-score [12]: 2.85
- PBM binding z-score [13]: 0.246
- PBM binding z-score [14]: -0.846
- PBM binding z-score [15]: -0.258
- PBM binding z-score [16]: -0.58
- PBM binding z-score [17]: -0.422
- PBM binding z-score [18]: -0.453
- PBM binding z-score [19]: -0.648
- PBM binding z-score [20]: 0.207

Sequence: ATCAAAAGGTCGTGAGGTGAGTATACAGAAAGGC
- PBM binding z-score [1]: 5.1
- PBM binding z-score [2]: 4.46
- PBM binding z-score [3]: 0.539
- PBM binding z-score [4]: 3.63
- PBM binding z-score [5]: 1.22
- PBM binding z-score [6]: 5.2
- PBM binding z-score [7]: 4.38
- PBM binding z-score [8]: 4.66
- PBM binding z-score [9]: 1.92
- PBM binding z-score [10]: 3.33
- PBM binding z-score [11]: 0.609
- PBM binding z-score [12]: 2.81
- PBM binding z-score [13]: 1.96
- PBM binding z-score [14]: 1.55
- PBM binding z-score [15]: 2.38
- PBM binding z-score [16]: 3.53
- PBM binding z-score [17]: 1.09
- PBM binding z-score [18]: 4.34
- PBM binding z-score [19]: 1.26
- PBM binding z-score [20]: 4.29

Sequence: CCTTACGGGTCACTGACCGGTTATAGCATTTGGA
- PBM binding z-score [1]: 5.3
- PBM binding z-score [2]: 5.49
- PBM binding z-score [3]: 1.84
- PBM binding z-score [4]: 4.04
- PBM binding z-score [5]: 0.194
- PBM binding z-score [6]: 5
- PBM binding z-score [7]: 3.68
- PBM binding z-score [8]: 4.28
- PBM binding z-score [9]: 1.31
- PBM binding z-score [10]: 2.95
- PBM binding z-score [11]: 3.02
- PBM binding z-score [12]: 3.86
- PBM binding z-score [13]: 1.44
- PBM binding z-score [14]: -0.432
- PBM binding z-score [15]: 2.45
- PBM binding z-score [16]: 2.93
- PBM binding z-score [17]: 0.0567
- PBM binding z-score [18]: 3.72
- PBM binding z-score [19]: 1.71
- PBM binding z-score [20]: 3.96

Sequence: CTTTACGGGTCACGAGGTTATAGCACGACGAGCG
- PBM binding z-score [1]: 7.21
- PBM binding z-score [2]: 5.4
- PBM binding z-score [3]: 1.34
- PBM binding z-score [4]: 4.38
- PBM binding z-score [5]: 0.444
- PBM binding z-score [6]: 6.35
- PBM binding z-score [7]: 8.06
- PBM binding z-score [8]: 7.02
- PBM binding z-score [9]: 4.31
- PBM binding z-score [10]: 6.25
- PBM binding z-score [11]: 5.55
- PBM binding z-score [12]: 6.46
- PBM binding z-score [13]: 1.86
- PBM binding z-score [14]: 2.29
- PBM binding z-score [15]: 2.93
- PBM binding z-score [16]: 4.96
- PBM binding z-score [17]: 0.279
- PBM binding z-score [18]: 6.19
- PBM binding z-score [19]: 0.513
- PBM binding z-score [20]: 4.81

Sequence: CCTAGTGGGCCACGAAAGGTCATTGATTCAGTGA
- PBM binding z-score [1]: 3.59
- PBM binding z-score [2]: 5.34
- PBM binding z-score [3]: 4.51
- PBM binding z-score [4]: 4.3
- PBM binding z-score [5]: 0.26
- PBM binding z-score [6]: 4.7
- PBM binding z-score [7]: 4.51
- PBM binding z-score [8]: 4.88
- PBM binding z-score [9]: 2.04
- PBM binding z-score [10]: 4.15
- PBM binding z-score [11]: 5.45
- PBM binding z-score [12]: 5.59
- PBM binding z-score [13]: 0.164
- PBM binding z-score [14]: -0.293
- PBM binding z-score [15]: 2.95
- PBM binding z-score [16]: 5.35
- PBM binding z-score [17]: 1.17
- PBM binding z-score [18]: 5.06
- PBM binding z-score [19]: 0.966
- PBM binding z-score [20]: 3.93

Sequence: CGAACTAGGTCATTGACAGGACAGTAAATAGTAA
- PBM binding z-score [1]: 4.05
- PBM binding z-score [2]: 2.93
- PBM binding z-score [3]: 0.467
- PBM binding z-score [4]: 2.31
- PBM binding z-score [5]: -0.338
- PBM binding z-score [6]: 4.66
- PBM binding z-score [7]: 7.77
- PBM binding z-score [8]: 6.44
- PBM binding z-score [9]: 3.43
- PBM binding z-score [10]: 5.8
- PBM binding z-score [11]: 8.11
- PBM binding z-score [12]: 7.89
- PBM binding z-score [13]: 2.15
- PBM binding z-score [14]: 1.51
- PBM binding z-score [15]: 1.72
- PBM binding z-score [16]: 1.89
- PBM binding z-score [17]: 0.641
- PBM binding z-score [18]: 2.43
- PBM binding z-score [19]: -0.0635
- PBM binding z-score [20]: 3.81

Sequence: CCCGCTAGGTCAATGGTCAGCTAAAGCAGCTCGC
- PBM binding z-score [1]: 3.1
- PBM binding z-score [2]: 2.28
- PBM binding z-score [3]: -0.0501
- PBM binding z-score [4]: 1.61
- PBM binding z-score [5]: 0.293
- PBM binding z-score [6]: 3.18
- PBM binding z-score [7]: 5.11
- PBM binding z-score [8]: 5.22
- PBM binding z-score [9]: 3.41
- PBM binding z-score [10]: 5.01
- PBM binding z-score [11]: 4.1
- PBM binding z-score [12]: 3.83
- PBM binding z-score [13]: -0.504
- PBM binding z-score [14]: -0.484
- PBM binding z-score [15]: 1.55
- PBM binding z-score [16]: 1.09
- PBM binding z-score [17]: -0.582
- PBM binding z-score [18]: 1.91
- PBM binding z-score [19]: -0.541
- PBM binding z-score [20]: 3.78
